Screening data: PubChem BioAssay, National Center for Advancing Translational Sciences (NCATS)
The list is not random: actives were taken first. Their share in the collection is about 9.9%.
MCF10A rereplic – inducers of DNA re-replication in MCF 10A breast cells. MCF 10A DNA re-replication, Hoechst nuclear intensity, 48 h. Potency, µM (series often up to 46.1 µM), for the others: at the top dose activity, positive = re-replication, usual class: activators. 350,000 compounds, 2.9% hits; note: potency is the fitted concentration of half-maximal effect; % of control where 0% means no effect; nearly all actives have a fitted effect of over 50% in size
IL1B secr inh – inflammasome signaling inhibition, IL-1 beta readout. THP-1 LPS/ATP IL-1B secretion, AlphaLISA, 16 h; stronger effect = lower value. activity change, % at 57.5 µM. 360,000 compounds, 4.7% hits; in the data active = activity change below about -50%; inconclusive = mostly about -30% to -49%; note: % is set by controls: 0 for no effect and ±100 for the full control effect
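Secreted IL-1B measured by AlphaLISA bead assay after 16 h compound exposure of THP-1 cells; compounds (final up to 57.5 uM) added 1 h before LPS (250 ng/mL) and ATP (1.25 mM) stimulation; lower signal means less secretion.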
SW480 rerep – inducers of DNA re-replication in SW480 colon cancer cells. SW480 DNA re-replication, Hoechst DNA content imaging, 48 h. Potency, µM (top dose mostly 46.1 µM), for inactives: at the highest dose re-replication activation, most hits filed as activators. 340,000 compounds, 1.8% hits; note: potency is the fitted concentration of half-maximal effect; % of control where 0% means no effect; nearly all actives have a fitted effect of over 55% in size
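SW480 cells exposed to compounds for 48 hr at 37 C, 5% CO2, then Hoechst-stained 40 min. Nuclear DNA content imaged by fluorescence scanning (405 nm excitation, 500-530 nm emission); re-replication scored as increased high-intensity nuclei.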
KB-V1 MDR tox – KB-V1 MDR subline cytotoxicity; KB-V1 MDR cells viability, CellTiter-Glo, 72 h; Potency, µM (titrated, usually from 46.1 µM), usual class: cytotoxic; 400,000 compounds, 3.4% hits; AID 1347076; note: potency is the fitted concentration of half-maximal effect; % is set by controls: 0 for no effect and ±100 for the full control effect; nearly all actives have a fitted effect of over 60% in size
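KB-V1 cells (P-gp-expressing MDR subline of KB-3-1) in phenol-red-free DMEM with 10% FBS were exposed to library compounds over a concentration series for 72 h at 37 degrees C. Viability read by CellTiter-Glo luminescence; concentration-effect curves fitted after normalization.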
KB-3-1 cytotox – kills parental KB-3-1 adenocarcinoma cells. KB-3-1 viability, CellTiter-Glo ATP luminescence, 72 h. Potency, µM (series often up to 46.1 µM), most hits filed as cytotoxic. 400,000 compounds, 1.4% hits. AID 1347075; note: potency is the fitted concentration of half-maximal effect; % is set by controls: 0 for no effect and ±100 for the full control effect; nearly all actives have a fitted effect of over 60% in size
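72 h, 37 °C compound treatment of KB-3-1 parental cells; CellTiter-Glo added, 10 min, luminescence read. Data corrected against DMSO-only plates and normalized before curve fitting.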
* hit, by the source's call; i = inactive; ? = inconclusive; . = no result shown; ! = a repeat was not active; [ ] = dose if it differs, or a comment. Unless noted, calls come from the whole dose curve; as a rule, active = well fitted curve in the direction sought with a large enough effect; inconclusive = small, poorly fitted or top-dose-only effect, or another doubt; inactive = no such curve, though single readings can be large; an effect the other way counts as inactive or inconclusive.

SMILES	MCF10A rereplic	IL1B secr inh	SW480 rerep	KB-V1 MDR tox	KB-3-1 cytotox
CC(N)Cc1c[nH]c2ccc(O)cc12 (stereo not given)	-5%	0	-51%	i	i
O=C(c1ccccc1)C(CN1CCCC1)c1ccccc1 (stereo not given)	3.3µM*	-104*	7.3µM*	5.2µM*	5.2µM*
CCOc1cc2c(cc1OCC)-n1cccc1C(c1ccc(C(C)C)cc1)NC2 (stereo not given)	18µM*	-94*	?	?	?
CC(Cc1ccccc1)/[N+]([O-])=C\c1ccc(C(F)(F)F)cc1 (stereo not given)	14%	0	-7%	i	i
Cc1ccc2c(Cl)cc(Cl)c(O)c2n1	21µM*	-94*	10µM*	i	i
COc1cccc(/C=N/NC(=O)c2c(C)nc3ccc(Br)cn23)c1	1%	27	?	i	i
C[C@H](CCC(=O)O)[C@H]1CC[C@@H]2[C@@H]3[C@@H](O)C[C@H]4C[C@@H](O)CC[C@@]4(C)[C@H]3CC[C@@]21C	-6%[20.6 µM]	.	-4%[20.6 µM]	.	.
O=[N+]([O-])c1cc(I)c(O)c(I)c1	?	.	-7%	.	.
CCC(=O)N1N=C(c2c(O)n(C)c(=O)n(C)c2=O)CC1c1ccccc1 (stereo not given)	12%	250	?	?	21µM*
COc1cc(CC(C)N)c(OC)cc1I (stereo not given)	0%	?	5%	i	i
CC1CCN(c2nc(-c3ccc(F)cc3)cc(C(F)(F)F)n2)CC1	?	0	0%	i	i
O=C1NC(=O)C(=Cc2ccc(OCCOc3ccc([N+](=O)[O-])cc3)cc2)C(=O)N1	-7%	-59*	8%	?	i
Nc1c(C(=O)NCc2ccco2)c2nc3ccccc3nc2n1CCN1CCCCC1	-4%	-63*	-2%	i	i
Oc1ccc(Cl)cc1	9%	24	?	i	i
COc1cc2c(cc1OC)CN(c1ccc([N+](=O)[O-])c(C(F)(F)F)c1)CC2	?	-51*	1%	i	i
CC1=CC2OC3CC4OC(=O)C=CC=CC(=O)OCCC(C)C(O)C(=O)OCC2(CC1)C4(C)C31CO1 (stereo not given)	12%	-103*	?	0.1µM*	0.037µM*
CCCCCCCCCC(=O)O[C@H]1CC[C@H]2[C@@H]3CCC4=CC(=O)CC[C@@H]4[C@H]3CC[C@]12C	-9%	.	-4%	.	.
C1CNC2NCCNC2N1 (stereo not given)	-2%	20	-2%	i	i
CN1/C(=C\C=C2C(=O)NC(=O)NC2=O)C(C)(C)c2ccccc21	12%	-8	8%	?	5.2µM*
COc1ccc(-n2c(/C=C/c3cccc(F)c3)nc3ccccc3c2=O)cc1Cl	.	.	.	i	i
CCOC(=O)c1c(N)n(CCCOC(=O)c2ccco2)c2nc3ccccc3nc12	?	135	?	?	12µM*
O=c1[nH]c2ccccc2n1C1CCN(C(c2nnnn2Cc2ccccc2)C2CC2)CC1 (stereo not given)	.	-5	.	?	i
C=C(C)[C@H]1Cc2c(ccc3c2O[C@@H]2COc4cc(OC)c(OC)cc4[C@@H]2C3=O)O1	3.9µM*!	.	?	.	.
CCOP(=O)(/C(C#N)=C(\C)O)c1ccccc1 (stereo not given)	-2%	14	-82%	i	i
CN(C(=O)Oc1cccc2cccnc12)c1ccccc1	1%	1	3%	?	i
Fc1ccccc1CCNCc1cccc2ccccc12	?	-21	-2%	i	i
CC1CCC[C@H](O)CCCCCc2cc(O)cc(O)c2C(=O)O1 (stereo not given in full)	1%	-8	-39%	21µM*	i
O=C1C=CC2C3C(=O)N(c4ccccc4)C(=O)C3C1N2Cc1ccccc1 (stereo not given)	?	-97*	3.7µM*	18µM*	?
